# Rows were chosen to be rich in hits. Some 3% of all compounds tested hit in one or more screens of this group.
# MITF TRPM1 inh – inhibitors of MITF-driven TRPM1 promoter in melanoma cells | SK-MEL-5 TRPM1 promoter luciferase, 24 h | inhibition, % at 12.5 µM | 330,000 tested, 0.83% active;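 active = mean inhibition across replicates of 60% or more, whatever share of single replicates reaches that level; inconclusive = some that reach 60%, reason not given; inactive = mean inhibition across replicates below 60%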
# EWS-Fli inh – inhibitors of EWS/Fli oncoprotein transcriptional activity; A673 NR0B1-luciferase reporter, viability-normalised; inhibition, % at 12.6 µM; 350,000 tested, 0.67% active;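 active = mean inhibition of at least 50% after viability correction, with every replicate also passing that limit; inconclusive = mean reaches 50% but only one of two replicates passes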;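 note: firefly luciferase signal divided by Alamar Blue viability fluorescence both relative to DMSO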
# PAX8 reporter – lowers PAX8-driven luciferase in RMG-I cells | RMG-I TPO-luciferase reporter, SteadyGlo, 24 h | inhibition, % at 12.6 µM | 360,000 tested, 1.2% active;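 active = mean replicate inhibition at least 60% with every replicate also reaching 60%; inconclusive = only one of the two criteria is met; inactive = mean below 60% and not all replicates reaching 60%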;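 note: luciferase light reporting Pax8 driven TPO promoter activity; plate controls were median of neutral control wells for no effect and mitoxantrone controls for full effect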
# Peg3 prom inh-1 – reduces Peg3 promoter-driven luciferase expression in HeLa. HeLa PEG-Prom luciferase reporter, luminescence, overnight. inhibition, % at 20 µM. 360,000 tested, 1.7% active. AID 588405;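 active = inhibition of at least 50% at 20 µM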
# Shn3 3UTR inh – inhibitors of Schnurri-3 3'UTR reporter in osteoblasts; Clone20 osteoblast Shn3 3'UTR firefly luciferase, 24 h; inhibition, % at 12.5 µM; 360,000 tested, 0.52% active;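 active = mean inhibition of at least 75% with every replicate also reaching 75%; inconclusive = mean inhibition at least 75% but some replicate below; inactive = mean inhibition below 75%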;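 note: 0% = median of neutral control wells and 100% = pilot-screen positive control compound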
# ABHD5 PLIN5 PPI – ABHD5-PLIN5 protein interaction inhibition; Split G. princeps luciferase complementation, luminescence, 4 h; inhibition, % at 4 µM; 360,000 tested, 0.78% active; AID 602281;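 active = inhibition above the mean inhibition across every tested compound plus 3 SD, cut at about 22% in these data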;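 note: 0% = DMSO only wells and the 100% control is not disclosed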
# Target sequence (Q00G26 whole entry, looked up): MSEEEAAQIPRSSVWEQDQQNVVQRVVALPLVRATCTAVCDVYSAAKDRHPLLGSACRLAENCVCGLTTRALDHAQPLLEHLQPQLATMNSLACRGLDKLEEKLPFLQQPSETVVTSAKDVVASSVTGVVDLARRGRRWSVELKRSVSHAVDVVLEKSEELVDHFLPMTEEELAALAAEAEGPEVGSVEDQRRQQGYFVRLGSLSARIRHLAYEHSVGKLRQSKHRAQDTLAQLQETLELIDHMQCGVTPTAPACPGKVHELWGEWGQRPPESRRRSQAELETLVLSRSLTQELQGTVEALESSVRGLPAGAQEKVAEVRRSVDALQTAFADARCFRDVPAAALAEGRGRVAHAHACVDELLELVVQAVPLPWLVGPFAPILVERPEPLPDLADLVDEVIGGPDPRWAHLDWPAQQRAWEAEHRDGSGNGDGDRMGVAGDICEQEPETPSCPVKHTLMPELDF
# Target sequence (Q8WTS1 whole entry, looked up): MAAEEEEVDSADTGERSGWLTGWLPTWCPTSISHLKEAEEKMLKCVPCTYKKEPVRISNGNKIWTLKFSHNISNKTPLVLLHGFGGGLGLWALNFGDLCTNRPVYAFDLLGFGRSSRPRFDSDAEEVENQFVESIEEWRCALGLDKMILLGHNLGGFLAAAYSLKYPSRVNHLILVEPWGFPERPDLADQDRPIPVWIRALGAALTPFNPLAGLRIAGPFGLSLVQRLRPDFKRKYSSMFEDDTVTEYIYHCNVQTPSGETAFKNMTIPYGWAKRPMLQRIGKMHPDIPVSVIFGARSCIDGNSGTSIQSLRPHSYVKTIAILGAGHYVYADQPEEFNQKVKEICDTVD
# Peg3 prom inh-2 – Peg3 promoter inhibition confirmation. shares compounds with Peg3 prom inh-1. HeLa PEG-Prom luciferase reporter, luminescence, overnight. inhibition, % at 20 µM. 1,300 tested, 84% active;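 active = at 20 µM dose, 40% or more inhibition averaged across four replicates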
# Numbers without * were called inactive; ? = inconclusive; nt = no result given; ! = a repeat was not active.
SMILES,MITF TRPM1 inh,EWS-Fli inh,PAX8 reporter,Peg3 prom inh-1,Shn3 3UTR inh,ABHD5 PLIN5 PPI,Peg3 prom inh-2
C[C@H]1CN([C@@H](C)CO)S(=O)(=O)c2ccc(-c3ccncc3)cc2O[C@H]1CN(C)C(=O)C1CCCCC1,nt,16.9,nt,nt,nt,nt,nt
CN(C)c1ccc(-c2nc3ccccn3c2/N=C/c2ccc(Br)cc2)cc1,-2.7,27.7,-13.1,54.1*,23.9,-9.8,40.9*
C[C@@H]1CN([C@@H](C)CO)C(=O)c2cccc(NC(=O)Nc3ccc(C(F)(F)F)cc3)c2O[C@H]1CN(C)C(=O)Nc1ccc(C(F)(F)F)cc1,nt,4.0,55.2,nt,nt,nt,nt
COC(=O)c1cn(C[C@H](Cc2ccccc2)NC(=O)c2ccccc2)nn1,nt,-1.7,-28.6,nt,nt,nt,nt
C[C@@H]1CN([C@H](C)CO)C(=O)Cc2cc(NC(=O)Cc3ccccc3)ccc2O[C@@H]1CN(C)Cc1ccc(-c2ccccc2)cc1,nt,20.4,11.5,nt,nt,nt,nt
NC(=O)c1nsc(C(=O)N(c2ccccc2F)C(C(=O)NCc2ccc(F)cc2)c2ccc(O)cc2)c1N (stereo not given),6.3,38.1,48.9,58.4*,33.0,2.2,60.2*
O=C1/C(=C\c2cccc(O)c2O)SC(=S)N1Cc1ccccc1,10.2,44.6,3.9,65.8*,32.7,-10.4,61.5*
NS(=O)(=O)c1ccc(CCNCc2cc(Cl)ccc2OCc2ccccc2)cc1,-3.8,28.3,-14.0,9.8,84.2,-0.6,nt
Cc1cc(-c2ccccc2)nc(N/N=C/c2ccc(O)cc2O)n1,-11.0,-10.5,20.3,-1.3,-6.8,-2.6,nt
CC(=O)c1ccc(-c2cnc3c(NC=O)cc(-c4ccccc4Oc4ccccc4)cn23)cc1,nt,33.3,84.4*,55.2*,34.0,9.2,62.6*
CC[C@H](C)[C@H]1O[C@]2(CC[C@@H]1C)C[C@@H]1C[C@@H](CC=C(C)[C@@H](O[C@H]3C[C@H](OC)[C@@H](O[C@H]4C[C@H](OC)[C@@H](O)[C@H](C)O4)[C@H](C)O3)[C@@H](C)C=CC=C3CO[C@@H]4[C@H](O)C(C)=C[C@@H](C(=O)O1)[C@]34O)O2,57.9,nt,nt,84.4*,97.4*,0.1,38.0
O=[N+]([O-])c1ccc(-c2ccc(/C=N/Nc3nc(NCc4ccccc4)nc(N4CCOCC4)n3)o2)cc1,77.0*,nt,45.7,99.2*,-1.9,1.8,80.0*
CN(C)CCCN(C(=O)CCc1ccccc1)c1nc2ccc(F)cc2s1,-0.4,nt,1.8,-2.2,6.1,11.7,nt
COC(=O)c1ccc(O)cc1,4.8,3.1,6.7,5.7,-16.5,2.3,nt
O=C(NCCc1ccccc1F)c1ccc2c(c1)OCCO2,88.4*,90.3*,110.2*,106.4*,?,1.0,92.9*
COc1ccccc1NC(=O)N1CCCCN2[C@H](C1)[C@@H](c1ccc(-c3ccccc3)cc1)[C@@H]2CO,nt,-4.4,-22.7,nt,nt,nt,nt
CCCCCCCCCCCCCCC(O)C[N+](C)(CCO)CCO (stereo not given),2.9,10.2,nt,70.3*,-6.6,18.6,73.1*
C[C@@H]1CN([C@@H](C)CO)C(=O)c2cc(-c3cccc(F)c3)cnc2O[C@H]1CN(C)C(=O)C1CCC1,nt,-13.3,-22.1,nt,nt,nt,nt
CCN(CC)CCCCNc1ncc2cc(-c3cc(OC)cc(OC)c3)c(NC(=O)NC(C)(C)C)nc2n1,73.4*,36.2,44.1,74.3*,40.3,-8.1,77.0*
O=C(C[C@@H]1C=C[C@@H](NS(=O)(=O)c2ccc(F)cc2)[C@H](CO)O1)NCc1ccccc1F,nt,-2.6,nt,nt,nt,nt,nt
COc1cccc(N(C(=O)CS(=O)CC(=O)Nc2ccc(F)cc2)C(C(=O)NC2CCCCC2)c2cccs2)c1 (stereo not given),16.5,nt,26.4,59.8*,17.6,4.3,19.9
O=C(c1ccccc1)N(C(=O)c1ccccc1)c1ncnc2c1C(c1ccccc1)c1c(ccc3ccccc13)O2 (stereo not given),8.4,20.2,71.9*,77.9*,21.3,3.1,77.1*
CN(C)CCc1cc2c(c3c1ccc1ccccc13)OCO2,5.0,-25.7,15.3,93.2*,1.3,1.7,92.9*
Cc1ccc(S(=O)(=O)/N=C(\CCl)N2CCOCC2)cc1,22.9,15.4,26.1,57.6*,-29.3,14.6,39.0
O=C1C(Cl)=C(Nc2ccccc2)C(=O)c2ccccc21,89.6*,nt,-12.5,102.5*,96.4*,3.7,98.5*
SMILES,MITF TRPM1 inh,EWS-Fli inh,PAX8 reporter,Peg3 prom inh-1,Shn3 3UTR inh,ABHD5 PLIN5 PPI,Peg3 prom inh-2
C[C@@H](NC(=O)C[C@H]1C=C[C@H](NC(=O)C2CCOCC2)[C@@H](CO)O1)c1ccccc1,nt,-5.6,-5.4,nt,nt,nt,nt
CN(C)S(=O)(=O)c1cccc(NC(=O)CSc2nc3c(cc2C#N)C(=O)CC(C)(C)C3)c1,68.2*,27.6,?,59.6*,34.2,7.2,59.7*
N#CC(C#N)=C1C=CC=CN1/C(=C\c1ccco1)C(=O)c1ccc(Br)cc1,85.2*,nt,102.4*,110.5*,89.6*,91.8*,97.6*
COc1ccc(NC(=O)Nc2ccc3c(c2)C(=O)N([C@H](C)CO)C[C@H](C)[C@@H](CN(C)CC2CC2)OCCCC[C@H](C)O3)cc1,nt,nt,-3.4,nt,nt,nt,nt
C[C@@H]1CN([C@H](C)CO)C(=O)c2cc(NC(=O)CCCN(C)C)ccc2O[C@@H]1CN(C)C(=O)Nc1ccccc1,nt,-11.5,nt,nt,nt,nt,nt
CCC(=O)N(C)C[C@H]1Oc2cc(-c3ccc(C)cc3)ccc2S(=O)(=O)N([C@@H](C)CO)C[C@@H]1C,nt,9.5,nt,nt,nt,nt,nt
O=C(c1ccccc1Cl)N1CCNCC1,-0.4,nt,nt,5.7,6.2,4.5,nt
CO[C@H]1CN(C)C(=O)c2cccc(C#N)c2OC[C@H]2O[C@H](CC[C@H]2OC)CCN(C)C(=O)[C@H]1C,nt,-3.5,2.4,nt,nt,nt,nt
CC(C)NS(=O)(=O)c1ccc(CCC(=O)Nc2cc(Cl)ccc2Oc2ccccc2)cc1,11.2,nt,nt,28.8,82.6,-8.7,nt
O=C(NCCCN1CCOCC1)C(=O)N/N=C/c1c(Cl)cccc1Cl,-0.2,4.2,-5.9,16.5,3.4,1.0,nt
COC(=O)C1=C(C(=O)OC)C(C(=O)OC)C(C(=O)OC)C(C(=O)OC)(C(=O)OC)C(C(=O)OC)=C1C(=O)OC (stereo not given),55.2,-1.1,nt,107.1*,36.5,9.9,98.5*
COC(=O)c1ccccc1-c1ccc(/C=N/Nc2nc(N3CCCC3)nc(N3CCCC3)n2)o1,5.6,4.3,5.2,51.9*,19.2,17.4,56.4*
C[n+]1c2cc(N)ccc2cc2ccc(N)cc21,63.9*,61.7*,66.2*!,95.7*,?,-21.8,96.0*
C[C@@H]1CN([C@H](C)CO)C(=O)c2cc(NC(=O)Cc3ccccc3)ccc2O[C@@H](C)CCCCO[C@@H]1CN(C)Cc1ccc(Cl)c(Cl)c1,nt,6.4,5.7,nt,nt,nt,nt
COc1ccc(S(=O)(=O)N(C)C[C@@H]2Oc3c(NC(=O)Nc4ccc(F)cc4)cccc3C(=O)N([C@H](C)CO)C[C@H]2C)cc1,nt,-24.9,nt,nt,nt,nt,nt
CCN1CCN(c2ncc(C(=O)Nc3cc(Cl)ccc3OC)c3ccccc23)CC1,1.5,nt,nt,61.0*,-0.4,17.9,56.7*

# Screening data deposited in PubChem BioAssay by several laboratories.
